Data reported in PubChem BioAssay AID1508600 (Functional Genomics Laboratory (NCATS/FGL), 2020).
Out of some 53,000 sequences screened, about 3,700 (7%) were called active.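 Rule for the calls: active = gene knockdowns whose robust z-score for IL-1 alpha signal is at least 2 or at most -2, so actives lie on both sides; inactive = the rest.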 Many of the other results were omitted from the sample, so actives are more common in it than they were.

Assay: Components of the Cytosolic LPS Sensing Pathway: Gene Identification via Genome-wide siRNA Screen;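 note: robust z of the log signal after scaling to non-targeting control siRNA wells of the plate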
Settings: RAW264.7 macrophages, IL-1a HTRF, actives lie on both sides, screened at 100 nM (by protocol), cells primed 5 h with Pam3CSK4 first
Procedure, shortened: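 RAW264.7; siRNA 100 nM final, RNAiMAX, 48h 37 degrees C; Pam3CSK4 5 h; LipidA + TransIT-TKO 24 h; IL-1a HTRF; CellTiter-Glo viability; robust z vs negative-control median.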

z-score, active:
GGCAUUGAAUUACUUACAUTT against Slk 2.46
CCUUACCCUGUUAUACAAGTT against Hirip3 2.69
GCUUUGUUGGGAGUGAAAUTT against Olfr728 -2.11
CCAUGUCAAUAUAGCUGUCTT against Igfbpl1 2.25
GGAAGAUGAAGAGUCAGAGTT against Setd1b -2.52
GUUCCUCAGUAUGUUGCCATT against Olfr126 -2.85
GGUGUUAGAUUCUUUGUAATT against Cst6 2.04
GGAACUCCACUUUCUUUUUTT against Ripply3 2.27
CCUGAGAUUGGGAAAUUCUTT against Engase 2.02
GCACUAGAAGUGUCUUUUCTT against Cdhr1 2.17
GGAUUCUGAACACUUUUUCTT against Pot1a -2.02
GGACUGUUGAAUAAAACCUTT against Rnps1 -2.29
GGCAUGUAAUGAAUUCACATT against Pbx3 -2.14
CGAGGACUACUAGAAGAAATT against Trpc1 2.36
GGAAAUAAAGUGAGUUUUGTT against Etaa1 4.95
GGUAUUCUUCCUCCAUGGGTT against Olfr638 -3.22
GGAUGUGCCAUUGAAGAUCTT against Atg4c 2.07
GGUUCUCAUACAUAAACAATT against Mri1 -2.87
GGUCAUUCCCAUUAAACAGTT against Emc8 -2.57
GGAGAUGAUUUUGAACUUCTT against Retreg3 2.73

z-score, inactive:
GCAAGGAAGGAUAUUACACTT against Mmp24 1.34
GCCGAGCUUUUGUGAGUAUTT against Rhobtb2 0.247
CCAAAUCUGGUGUGAUUCATT against Arhgef4 -0.923
GGGUCAUGUUUUUAAGAAGTT against Frrs1 -1.28
GGUUGUUCUUAACAUAACCTT against Ginm1 0.0306
GGCUUUUAACACCUUCAUUTT against Clptm1l 0.495
GGGCUUUUACUCCUACCUGTT against Slc43a2 -0.794
GGAAGGACUUAAAUGAUGCTT against Rnf187 -1.18
GGAUGUGUCUCACUUCUUGTT against Th -1.5
CCUAAUCUUCGUGCUUUACTT against Minpp1 1.4
GCUGCAUCGAAAAACUCAGTT against Mycbp2 -0.564
UGAAAAGAGCAAUGAAGAATT against Olfr177 -0.36
CGAACAGAAACAGUUAUUATT against Gbp2 1.01
GGCAGGUAUGGAUGUAUUGTT against Renbp -1.72
GCUCCUCACUUAUUGCCCATT against Zfp354b -0.0805
CCUAUAAGUGAACUGUGAUTT against Aig1 -0.71
GGAUGAGUACACUGAAAGCTT against Nvl 0.544
GGAGUAUGCGUACCUGAAGTT against Nr0b2 -0.903
GCUGUUACUCUUAAACAAATT against Pdhx 0.254
GCUGUAAGCUACCGUCUGUTT against Panx2 1.54
CCUUGUUCCCGAAAUACCGTT against Krr1 -0.471
GGAACUUGUACAAAUAGGATT against Lpcat1 0.587
CCCAGUUAGAAUUGUUAUCTT against Snx16 1.29
GGAAGAAAACAUUUAGCCCTT against Mmd2 0.504
ACUGUCAUGCACCCUAAAGTT against Olfr132 0.369
CGGUAGAGUCAGCAUUUGATT against Sez6 -0.231
GGGCAAUCUGCUAUUCUCUTT against Pheta2 0.18
CCCUACAGUACUAAUCAAATT against Ptgs2 0.6
GGUUACGAAAAGCUGCCUUTT against Ints14 -0.125
GGCUAGAGAAAUAGUGUUGTT against Reep1 0.218
GGUGAAGAUAAGUAUCUGCTT against Mug2 -0.0586
GGUUCAGUUUGGAAAUGAATT against Rbm26 0.809
GGCAUUCUGUGAGACACAATT against Exosc10 0.389
CCUUUCAGACCAGUUCAUUTT against Ppp1r17 0.193
GGUUAAAGUGUAUUUACAGTT against Fkbp14 0.124
GGCCCUUGUUUAAAGCCAUTT against Asns 0.0954
AGGAAAGAAAAUAUGCUGATT against Cox17 1.12
GGAAACCAAAGAUAAACUCTT against Ccdc186 0.726
GCAGACCAGACAGUAUUACTT against Zeb1 1.22
GCUACUGUGUCGGUCACAUTT against Olfr514 0.753
GGGACUUCCUUAUUGGAACTT against A830019P07Rik 1.23
GCAAUAGGCAAUCUGGGAUTT against Olfr52 0.504
CCUACUCGUAUAAUCUUCUTT against Ago3 0.496
GCAGUUAUGUUAUAGCUGCTT against Ctu2 0.0152
GGAAUUAUUCAGCAAGACUTT against Cdrt4 -0.636
GUCUACAUCAACAUGCCUGTT against Hcst 0.729
GGCGAUCUUUGGAAUUAGATT against Ing3 0.209
GGUAAGGACUAUUUGAAUUTT against Lpar1 -0.429
GGAUGCUAGACUAAUACUATT against Slc25a32 1.3
GGCAAAGAAUUCAAUCGGATT against Atp2b2 -0.235
CCAUGUUUAUGGCACGCUGTT against Postn 0.536
GGGUAGAAUGACUUUGGCCTT against Cldn2 1.19
GGCUGAAUCACCAGAACAUTT against Ikbke -0.644
GCUGAAUGGAAGGAAGUUGTT against Wdr83os -1.32
GGCAUCAAGCAAUUCACUCTT against Zfp455 1.14
GGACAACGAUAGCUAACCUTT against Tmem63a 0.453
GGCUUCAUUUACUGUAACGTT against Flrt3 -0.12
GCCUUUUUACAGCUCAGGUTT against Zfp975 -0.623
GGAGAACAGACACAGGGUGTT against Dlgap5 -0.284
CCUUAGCAAUGGGAUUGAUTT against Rasl12 0.448
ACAAGAUUGGGAUCAUCUATT against Rpl23a 0.521
GGCAGCUUUGGAACAACUATT against Zc3h14 -0.477
CCAGUUGAGUCACUUACUGTT against Borcs7 0.667
GGCUGUCUUUGUUCCAGUATT against Tnfrsf10b 0.218
GGUGAAUGCAAGAUCACCUTT against Myl1 0.343
GGACAAGAAUAAGUACAACTT against Rpl5 -0.918
GGAAAUUACCUUGAUGAUGTT against Anxa4 -1.59
UCACAACUGUCUGUUCUCATT against Klk1b3 -1.19
GACUCCCAGCUGGCUAUGATT against Ifna9 0.583
GGCUUGAAUCACCAACCAGTT against Sgcz 0.224
GGUUAAAAGCCAUGUGUAATT against Pggt1b -0.151
GCUAUGUGGGAAGUUUCAUTT against Tmem263 0.924
GGGUUCAUUUUUGGCUUUCTT against Serpina3m 0.0735
GGUGUUUGCCUCAGAAAUCTT against Cdk17 -0.676
CCUAUUUUAACCUUACGUGTT against Bdh1 -0.443
GGUCAUCAGUGAGCUGAAUTT against Rplp2 0.125
CGCAUAGAGCCUGUCCUCATT against Spink1 -1.57
GGACUGUCAGUACUGUCAATT against Agr3 0.445
CCUUGAUUGAGCCUGACUUTT against Hook2 0.543
GGAAAUUUGCCGGCCAAAUTT against Fam83a 0.557
GGAAAAGGCAAUCGUUUCUTT against Mtg2 0.278
GGAUCACCAGACCUUUUUCTT against St7l -1.94
GGAACGAACUCAUUAAAACTT against Abhd3 -0.736
GCACAAUUUUAUAACUCGGTT against Lrrc49 0.457
GGCCACUUGAGAACAUUCGTT against Nop10 0.331
GCUUCUGAUAGAUCAUAAGTT against Aoc3 -0.276
GGUCGUAAGACAGUUGUCCTT against 4932438H23Rik -0.715
GGCAGACAGAGGGUAAAAATT against Slc24a1 -0.956
